{
  "source": "PubChem BioAssay (NCI)",
  "note": "About 83,000 compounds went through this panel and 20% of them were active in at least one assay; those are over-represented in the sample as a whole.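 A percent growth of 40 corresponds to 60% growth inhibition; 0 means no net growth; -100 means all cells died. Active threshold: below 10.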 Unmarked numbers belong to inactive results. Calls of active or inactive are those of the source.",
  "data": [
    {"tested_on": "HCC-2998 colon", "experiment": "NCI-60 one-dose screen, 48 h (100 = growth as untreated, 0 = no growth, -100 = all killed)", "details": "10 µM unless noted", "values": [
      {"smiles": "Fc1ccc(C2=NN(c3ccccc3)C(c3sc(N(CCCl)CCCl)nc3Cl)C2)cc1", "note": "(stereo not drawn)", "growth": "103%"},
      {"smiles": "CC[C@H](C)[C@H](NC(=O)Nc1ccccc1)C(=O)N(C)[C@H](C[C@@H](OC(C)=O)c1nc(C(=O)N[C@@H](Cc2ccccc2)C[C@H](C)C(=O)OC)cs1)C(C)C", "growth": "18.7%"},
      {"smiles": "c1ccc(CCN2CCCCC2Cc2ccccc2)cc1", "note": "(stereo not drawn)", "growth": "83.6%"},
      {"smiles": "CC(=O)O[C@H]1CCC2(C)C(=CCC3C2CCC2(C)/C(=N/OC(=O)c4ccc(N(CCCl)CCCl)cc4)CCC32)C1", "note": "(stereo partly drawn)", "growth": "80.3%"},
      {"smiles": "O=C(N/N=C/c1ccc(N(CCCl)CCCl)cc1)c1cc(=O)[nH]c(=O)[nH]1", "growth": "104%"},
      {"smiles": "O=[As]c1ccc(C(=O)c2ccc(Oc3ccccc3)cc2)cc1", "note": "(stereo not drawn)", "growth": "-93.9% (active)"},
      {"smiles": "O=[N+]([O-])c1cc([N+](=O)[O-])c(Cl)c(Cl)c1Cl", "growth": "78.8%"},
      {"smiles": "Cc1cc(NC(=O)NCCOc2ccc(N3C(N)=NC(N)=NC3(C)C)cc2Cl)ccc1S(=O)(=O)F", "growth": "47.3%"},
      {"smiles": "COc1ccc2c(c1)NC1=C(C(=O)OC1)C2c1cc(OC)c(OC)c(OC)c1", "note": "(stereo not drawn)", "growth": "10.9%"},
      {"smiles": "C=CCc1ccc(OC(=O)Cc2ccccc2)c(OC)c1", "growth": "95.8%"},
      {"smiles": "CC(C)(O)/C=C/C(=O)[C@](C)(O)[C@H]1[C@H](O)C[C@@]2(C)[C@@H]3CC=C4[C@@H](C=C(O)C(=O)C4(C)C)[C@]3(C)C(=O)C[C@]12C", "growth": "-99% (active)"},
      {"smiles": "C[C@]12CCc3sc(-c4ccc(Cl)cc4)nc3C1=CC[C@@H]1[C@@H]2CC[C@]2(C)C(=O)CC[C@@H]12", "growth": "90.4%"},
      {"smiles": "C=CCC1(CC)C(=O)NC(=S)NC1=O", "growth": "96.5%"},
      {"smiles": "NC(Cc1ccc2c(c1)OCO2)c1ccc2c(c1)OCO2", "note": "(stereo not drawn)", "growth": "106%"},
      {"smiles": "O=C(CF)N(O)c1ccc(/C=C/c2ccccc2)cc1", "growth": "25.4%"},
      {"smiles": "COc1ccc(/C=C(/C(=O)N2CCCC2)c2cc(OC)c(OC)c(OC)c2)cc1N", "growth": "68.5%"},
      {"smiles": "Nc1nc(N)c(-c2ccc(Cl)c(Cl)c2)c(/C=C/c2ccc(S(=O)(=O)F)cc2)n1", "growth": "111%"},
      {"smiles": "Nc1c(Br)cc([N+](=O)[O-])cc1[N+](=O)[O-]", "growth": "102%"},
      {"smiles": "CN(C)P1(N(C)C)=NP(N(C)C)(N(C)C)=NP(N(C)C)(N(C)C)=N1", "growth": "111%"},
      {"smiles": "CCCCNCCc1ccccn1", "growth": "114%"},
      {"smiles": "CNC(=O)Oc1cccc(OC)c1", "growth": "105%"},
      {"smiles": "C=C=[CH][Sn]([c]1ccccc1)([c]1ccccc1)[c]1ccccc1", "growth": "-67.2% (active)"},
      {"smiles": "NC(=O)SCC(=O)Nc1ccc([As](=O)(O)O)cc1", "growth": "82%"},
      {"smiles": "C[C@]12CC[C@H]3[C@@H](C[C@@H]4N=C(c5ccc(O)cc5)S[C@@]45C[C@H](O)CC[C@]35C)[C@@H]1CC[C@@H]2O", "growth": "95.3%"},
      {"smiles": "CC1(C)N=C(N)N=C(N)N1c1ccc(CCCCc2ccc(S(=O)(=O)F)cc2)cc1", "growth": "45.3%"},
      {"smiles": "Nc1c(Br)cc2c3c(cccc13)-c1ccccc1-2", "growth": "80.7%"},
      {"smiles": "COc1cc2c(cc1OC)CN(C)C(C)C2", "note": "(stereo not drawn)", "growth": "97.5%"},
      {"smiles": "c1ccc2nc(OCCN3CC3)ccc2c1", "growth": "86.7%"},
      {"smiles": "CC1(C)N=C(N)N=C(N)N1c1ccc(CNC(=O)Nc2ccc(S(=O)(=O)F)c(Cl)c2)c(Cl)c1", "growth": "39.7%"},
      {"smiles": "c1ccc(-c2ccc3ccccc3[o+]2)cc1", "growth": "108%"},
      {"smiles": "CSc1ccccc1NP1(=O)OCC(C)([N+](=O)[O-])CO1", "note": "(stereo not drawn)", "growth": "104%"},
      {"smiles": "CC1COC(=O)C1", "note": "(stereo not drawn)", "growth": "98.6%"},
      {"smiles": "C[CH2][Pb]([CH2]C)([CH2]C)[O]C(=O)COc1ccccc1", "growth": "-52% (active)"},
      {"smiles": "COc1ccc(/C=C\\c2cc(OC)c(OC)c(OC)c2)cc1N/C=C\\C(=O)c1c[nH]c2ccccc12", "growth": "21.4%"},
      {"smiles": "CCCC(C)(C)c1ccc2c(c1)OC(C)(C)[C@@H]1CC=C(C)C[C@@H]21", "growth": "109%"},
      {"smiles": "OC1(c2ccc(Cl)cc2Cl)c2ccccc2C2=NCCN21", "note": "(stereo not drawn)", "growth": "75.3%"},
      {"smiles": "CC1(CF)NC(=O)NC1=O", "note": "(stereo not drawn)", "growth": "102%"},
      {"smiles": "O=C(Nc1ccc(S(=O)(=O)F)cc1)Oc1ccccc1", "growth": "110%"}
    ]},
    {"tested_on": "KM12 colon", "experiment": "NCI-60 one-dose screen, 48 h (100 = growth as untreated, 0 = no growth, -100 = all killed)", "details": "10 µM unless noted", "values": [
      {"smiles": "Fc1ccc(C2=NN(c3ccccc3)C(c3sc(N(CCCl)CCCl)nc3Cl)C2)cc1", "note": "(stereo not drawn)", "growth": "81.1%"},
      {"smiles": "CC[C@H](C)[C@H](NC(=O)Nc1ccccc1)C(=O)N(C)[C@H](C[C@@H](OC(C)=O)c1nc(C(=O)N[C@@H](Cc2ccccc2)C[C@H](C)C(=O)OC)cs1)C(C)C", "growth": "4.31% (active)"},
      {"smiles": "c1ccc(CCN2CCCCC2Cc2ccccc2)cc1", "note": "(stereo not drawn)", "growth": "103%"},
      {"smiles": "CC(=O)O[C@H]1CCC2(C)C(=CCC3C2CCC2(C)/C(=N/OC(=O)c4ccc(N(CCCl)CCCl)cc4)CCC32)C1", "note": "(stereo partly drawn)", "growth": "47.6%"},
      {"smiles": "O=C(N/N=C/c1ccc(N(CCCl)CCCl)cc1)c1cc(=O)[nH]c(=O)[nH]1", "growth": "111%"},
      {"smiles": "O=[As]c1ccc(C(=O)c2ccc(Oc3ccccc3)cc2)cc1", "note": "(stereo not drawn)", "growth": "-87.2% (active)"},
      {"smiles": "O=[N+]([O-])c1cc([N+](=O)[O-])c(Cl)c(Cl)c1Cl", "growth": "37.4%"},
      {"smiles": "Cc1cc(NC(=O)NCCOc2ccc(N3C(N)=NC(N)=NC3(C)C)cc2Cl)ccc1S(=O)(=O)F", "growth": "20.1%"},
      {"smiles": "COc1ccc2c(c1)NC1=C(C(=O)OC1)C2c1cc(OC)c(OC)c(OC)c1", "note": "(stereo not drawn)", "growth": "-4.06% (active)"},
      {"smiles": "C=CCc1ccc(OC(=O)Cc2ccccc2)c(OC)c1", "growth": "110%"},
      {"smiles": "CC(C)(O)/C=C/C(=O)[C@](C)(O)[C@H]1[C@H](O)C[C@@]2(C)[C@@H]3CC=C4[C@@H](C=C(O)C(=O)C4(C)C)[C@]3(C)C(=O)C[C@]12C", "growth": "-60.9% (active)"},
      {"smiles": "C[C@]12CCc3sc(-c4ccc(Cl)cc4)nc3C1=CC[C@@H]1[C@@H]2CC[C@]2(C)C(=O)CC[C@@H]12", "growth": "66.8%"},
      {"smiles": "C=CCC1(CC)C(=O)NC(=S)NC1=O", "growth": "101%"},
      {"smiles": "NC(Cc1ccc2c(c1)OCO2)c1ccc2c(c1)OCO2", "note": "(stereo not drawn)", "growth": "109%"},
      {"smiles": "O=C(CF)N(O)c1ccc(/C=C/c2ccccc2)cc1", "growth": "69.5%"},
      {"smiles": "COc1ccc(/C=C(/C(=O)N2CCCC2)c2cc(OC)c(OC)c(OC)c2)cc1N", "growth": "14.8%"},
      {"smiles": "Nc1nc(N)c(-c2ccc(Cl)c(Cl)c2)c(/C=C/c2ccc(S(=O)(=O)F)cc2)n1", "growth": "86.8%"},
      {"smiles": "Nc1c(Br)cc([N+](=O)[O-])cc1[N+](=O)[O-]", "growth": "105%"},
      {"smiles": "Oc1ccc(O)c2c1C1(Cl)C(Cl)=C(Cl)C2(Cl)C1(Cl)Cl", "growth": "34.6%"},
      {"smiles": "CN(C)P1(N(C)C)=NP(N(C)C)(N(C)C)=NP(N(C)C)(N(C)C)=N1", "growth": "104%"},
      {"smiles": "CCCCNCCc1ccccn1", "growth": "102%"},
      {"smiles": "CNC(=O)Oc1cccc(OC)c1", "growth": "112%"},
      {"smiles": "C=C=[CH][Sn]([c]1ccccc1)([c]1ccccc1)[c]1ccccc1", "growth": "-84.8% (active)"},
      {"smiles": "NC(=O)SCC(=O)Nc1ccc([As](=O)(O)O)cc1", "growth": "97.6%"},
      {"smiles": "C[C@]12CC[C@H]3[C@@H](C[C@@H]4N=C(c5ccc(O)cc5)S[C@@]45C[C@H](O)CC[C@]35C)[C@@H]1CC[C@@H]2O", "growth": "60.8%"},
      {"smiles": "CC1(C)N=C(N)N=C(N)N1c1ccc(CCCCc2ccc(S(=O)(=O)F)cc2)cc1", "growth": "17.1%"},
      {"smiles": "Nc1c(Br)cc2c3c(cccc13)-c1ccccc1-2", "growth": "57.4%"},
      {"smiles": "COc1cc2c(cc1OC)CN(C)C(C)C2", "note": "(stereo not drawn)", "growth": "102%"},
      {"smiles": "CC(C)C1c2ccc(O)cc2Oc2nc(N)c(C#N)c(N)c21", "note": "(stereo not drawn)", "growth": "103%"},
      {"smiles": "c1ccc2nc(OCCN3CC3)ccc2c1", "growth": "80.3%"},
      {"smiles": "CC1(C)N=C(N)N=C(N)N1c1ccc(CNC(=O)Nc2ccc(S(=O)(=O)F)c(Cl)c2)c(Cl)c1", "growth": "21.2%"},
      {"smiles": "c1ccc(-c2ccc3ccccc3[o+]2)cc1", "growth": "91.8%"},
      {"smiles": "CSc1ccccc1NP1(=O)OCC(C)([N+](=O)[O-])CO1", "note": "(stereo not drawn)", "growth": "104%"},
      {"smiles": "CC1COC(=O)C1", "note": "(stereo not drawn)", "growth": "99.8%"},
      {"smiles": "C[CH2][Pb]([CH2]C)([CH2]C)[O]C(=O)COc1ccccc1", "growth": "1.59% (active)"},
      {"smiles": "COc1ccc(/C=C\\c2cc(OC)c(OC)c(OC)c2)cc1N/C=C\\C(=O)c1c[nH]c2ccccc12", "growth": "3.99% (active)"},
      {"smiles": "CCCC(C)(C)c1ccc2c(c1)OC(C)(C)[C@@H]1CC=C(C)C[C@@H]21", "growth": "103%"},
      {"smiles": "OC1(c2ccc(Cl)cc2Cl)c2ccccc2C2=NCCN21", "note": "(stereo not drawn)", "growth": "101%"},
      {"smiles": "CC1(CF)NC(=O)NC1=O", "note": "(stereo not drawn)", "growth": "106%"},
      {"smiles": "O=C(Nc1ccc(S(=O)(=O)F)cc1)Oc1ccccc1", "growth": "102%"}
    ]}
  ]
}
